RXFP1 ag: activates the human relaxin receptor RXFP1 | HEK293T-RXFP1 cAMP TR-FRET, 30 min; response scale: percent of porcine relaxin response, buffer zero | Potency, µM (doses to about 57.5 µM), for inactives: at the highest dose activation, hits mostly activators | actives 0.3% (n = 370,000) | AID 2676; active = well fitted activation curve with a large enough effect; inconclusive = small, poorly fitted or top-dose-only effect; also: potency is read from the fitted curve at half-maximal effect; nearly all actives have a fitted effect of over 60% in size
Target sequence (Q9HBX9 whole entry, looked up): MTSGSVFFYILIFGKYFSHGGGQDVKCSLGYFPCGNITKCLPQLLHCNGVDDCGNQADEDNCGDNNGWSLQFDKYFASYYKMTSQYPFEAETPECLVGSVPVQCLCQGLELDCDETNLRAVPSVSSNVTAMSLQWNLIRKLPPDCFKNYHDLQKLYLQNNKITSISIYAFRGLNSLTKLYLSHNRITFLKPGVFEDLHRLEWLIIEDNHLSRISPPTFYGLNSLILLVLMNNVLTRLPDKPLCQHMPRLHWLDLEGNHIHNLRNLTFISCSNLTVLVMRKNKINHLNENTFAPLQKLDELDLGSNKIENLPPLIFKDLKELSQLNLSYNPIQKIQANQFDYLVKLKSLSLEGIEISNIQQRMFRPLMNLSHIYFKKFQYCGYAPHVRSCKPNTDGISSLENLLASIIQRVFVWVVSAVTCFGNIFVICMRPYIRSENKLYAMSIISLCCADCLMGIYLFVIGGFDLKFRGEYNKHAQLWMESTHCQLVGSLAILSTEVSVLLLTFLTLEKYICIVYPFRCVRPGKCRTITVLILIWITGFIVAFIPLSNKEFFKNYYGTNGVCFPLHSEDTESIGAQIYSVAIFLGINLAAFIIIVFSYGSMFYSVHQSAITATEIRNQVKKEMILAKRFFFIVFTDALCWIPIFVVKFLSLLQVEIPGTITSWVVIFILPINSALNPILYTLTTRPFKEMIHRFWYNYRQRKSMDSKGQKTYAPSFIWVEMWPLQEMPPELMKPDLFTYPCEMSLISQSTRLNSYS
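HEK293 cells stably expressing RXFP1, treated 30 min at 37C with compounds plus PDE4 inhibitor Ro 20174; cAMP measured by HTRF TR-FRET. Normalized to buffer and 29 nM porcine relaxin; EC50 by Hill fit.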
hERG WT inh: inhibitors of human wildtype KCNH2 potassium channel | Q12809 | U2OS, BacMam KCNH2, thallium flux FluxOr; hits give low values | activity change, % at 1.84 µM | actives 0.37% (n = 340,000) | AID 720551;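 active = maximum activity change below -70%; inconclusive = maximum activity change between -70% and -50%; inactive = maximum activity change above -50%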
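U2OS cells transduced with wild-type KCNH2 virus are loaded with FluxOr dye for 45 min, and thallium flux is measured in kinetic reads before and after stimulation buffer. Rate constants are normalized to DMSO controls.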
KCNH2 3.1 block: blocks the human KCNH2 3.1 channel isoform; U2OS KCNH2 3.1, thallium flux FluxOr; hits give low values; activity change, % (tested at about 1.8 µM); actives 0.95% (n = 340,000); AID 720553;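 active = maximum activity change below -70%; inconclusive = maximum activity change from -70% to -50%; inactive = maximum activity change above -50%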;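 also: thallium influx rate constant from kinetic fluorescence after stimulation buffer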
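FluxOr-based Tl+ influx in U2OS cells transduced with KCNH2 3.1 virus; rate constants normalized to DMSO controls.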
RXFP1 antagonist: RXFP1 (human) relaxin receptor antagonism; Q9HBX9; HEK293-RXFP1, relaxin-stimulated cAMP HTRF, 30 min; hits give low values; activity change, negative = inhibition, % at 57.5 µM; actives 0.59% (n = 350,000);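 active = activity change of -60% or lower, but not beyond a set lower limit; inconclusive = change between -60% and -40%, or beyond the set limit; inactive = change above -40%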
pAkt inh: inhibitors of Akt phosphorylation. activity change, % for hits at 50 µM. actives 0.32% (n = 360,000). Neuro2A IGF-stimulated pAkt S473 HTRF, 20 min; hits give low values; in the data active = activity change below about -80%; inconclusive = mostly about -51% to -80%
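Single-point screen (50 µM final compound) in Neuro2A cells stimulated 20 min with 6 nM IGF at 37 deg C. After lysis, Ser473-phosphorylated Akt read by HTRF (ex 330 nm, em 615/665 nm) as the 665/615 ratio.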
Starred values were filed as active, the others as inactive; i = inactive; ? = inconclusive; . = no result given. Hits are enriched below; roughly 1.7% of the tested compounds scored in any of these assays. % is scaled to controls: 0 for no effect and ±100 for the full control effect.

SMILES	RXFP1 ag	hERG WT inh	KCNH2 3.1 block	RXFP1 antagonist	pAkt inh
COCCCn1c(SC(C)C(=O)Nc2c(C)n(C)n(-c3ccccc3)c2=O)n[nH]c1=O (stereo not drawn)	0%	-1	-3	-4	i
CC(=O)c1c(C)[nH]c(C(=O)N2CCN(c3ccc(F)cc3)CC2)c1C	2%	11	16	-10	i
Cc1c(C)c2ccc(OC(C)C(=O)NCCCn3ccnc3)c(C)c2oc1=O (stereo not drawn)	8%	-6	-2	-7	i
Cc1ccc(CN2CC[C@H]3C=CCc4cccc(c43)C2)cc1	1%	.	.	.	i
Cc1cccc(N=C2NC(=O)/C(=C/C=C/c3ccco3)S2)c1	0%	-2	1	-73*	i
CC1(C)O[C@@H]2C[C@H]3[C@@H]4CCC5=CC(=O)CC[C@]5(C)[C@@]4(F)[C@@H](O)C[C@]3(C)[C@]2(C(=O)CCl)O1	-3%	1	4	-73*	i
O=C(COc1ccccc1)N1CCN(S(=O)(=O)Cc2ccccc2)CC1	1%	-269*	-9	-3	i
CCNCCNC(=O)c1c(O)c2cccc3c2n(c1=O)CCC3	2%	-179*	8	-30	i
CCCCCN(C(=O)COC(=O)COc1c(C)cc(C)cc1C)c1c(N)n(CCCC)c(=O)[nH]c1=O	0%	-2	3	-69*	i
O=C(Nc1nc(-c2cccc3ccccc23)cs1)c1ccc2c(c1)S(=O)(=O)c1ccccc1C2=O	-2%	-33	-106*	-5	i
COc1cccc(NC(=O)Nc2ccc(C)c(Cl)c2)c1	0%	-14	4	-13	i
CCSc1nnc(-c2cnn(-c3ccccc3)c2-n2cccc2)n1C	-1%	4	-19	-6	-115%*
COC(=O)c1[nH]c2cc(OC)ccc2c1NC(=O)CCN1CCN(c2cccc(C)c2C)CC1	-1%	6	-91*	-1	i
CC1CCN(CCCCOc2ccc(C(=O)c3ccccc3)cc2)CC1	0%	57	-41	1	i
Cc1ccc(S(=O)(=O)c2nnn3c2nc(NC2CCCCC2)c2sccc23)cc1	10%	.	.	-26	.
N#CCCN(Cc1ccncc1)C(=S)NC1CC2C=CC1C2 (stereo not drawn)	-2%	-7	8	-13	i
COCc1ccc(C(=O)N(C)CC2CCCN(CCc3ccc(OC)cc3)C2)o1 (stereo not drawn)	-2%	36	-21	-5	i
COC(=O)c1cccc(NC(=O)CSc2nnc(COc3ccccc3)n2C)c1	-1%	7	-2	-13	i
O=C(NNC(=O)C1[C@H]2CCCC[C@@H]12)c1ccc(=O)oc1 (stereo partly drawn)	0%	10	-5	-26	i
N#Cc1ccc(NC(=S)NCCN2CCOCC2)cc1	-1%	-3	-17	7	i
CCc1ccc(NC(=O)NCCN2CCN(c3ccc(OC)cc3)CC2)cc1	16%	-3	?	4	i
O=C(NCCCl)c1ccc(OCc2ccccc2)cc1Cl	0%	-3	-113*	-4	i
Cc1cn(C2OC(COC(=O)c3ccccc3)C(OC(=O)c3ccccc3)C2OC(=O)c2ccccc2)c(=O)[nH]c1=O (stereo not drawn)	0%	-14	-12	-23	i
Cc1noc(C)c1C(=O)OCC(=O)NCCc1ccc(S(N)(=O)=O)cc1	.	-10	-84*	-7	i
CCCC(=O)NC(c1ccccc1Cl)c1ccc2cccnc2c1O (stereo not drawn)	1%	-17	-97*	-82*	i
SMILES	RXFP1 ag	hERG WT inh	KCNH2 3.1 block	RXFP1 antagonist	pAkt inh
COc1ccc(C(=O)N2CCN(CCc3ccccn3)CC2)cc1	-2%	-1	-99*	1	i
COc1ccc(-c2cc(C(=O)NCCc3ccc(S(N)(=O)=O)cc3)c3ccccc3n2)cc1	4%	8	-78*	5	i
Cn1c(SCC(=O)N2CCN(c3ccccc3)CC2)nnc1-c1ccco1	1%	-77*	5	6	i
Cc1ccc(C)c(-n2c3nc(=O)[nH]c(=O)c-3cc3c(C)nn(-c4ccccc4)c32)c1	1%	.	.	.	.
COc1cc(C(=O)N2CCC(N3CCCCCC3)CC2)cc(OC)c1OC	.	9	1	5	-122%*
COC(=O)C(Nc1ccccc1Cl)(c1cc(C)c(O)c(C)c1)C(F)(F)F (stereo not drawn)	8%	-7	25	-64*	i
CCOC(=O)C1(CCCc2ccccc2)CCN(Cc2cnc(C)s2)CC1	0%	-91*	-23	-9	i
CC(=O)Nc1ccc(/C=N/NC(=O)c2cc3cc(C)ccc3nc2C)cc1	0%	5	-2	-21	i
CCN1C(=O)c2ccc(C(=O)Nc3ncc(C)s3)cc2C1=O	4%	1	4	8	i
CCCCNC(=O)c1c(O)c2cccc3c2n(c1=O)CCC3	2%	-1	-4	0	.
O=C1CC(=C(c2ccccc2)c2ccccc2)C(=O)N1CCCCN1CCN(c2cccc(Cl)c2)CC1	1%	-75*	-74*	9	i
CCOc1ccc(-c2nc(CCl)cs2)cc1	-1%	2	11	11	i
CC[C@]12c3[nH]c4cc(-c5ccco5)ccc4c3CCN1C(=O)[C@@H](CC(=O)NCCCN(C)C)C[C@@H]2C(=O)N1CCN(C(=O)C2CC2)CC1	.	-15	0	.	i
Cc1c(C(=O)NCc2cccnc2)oc2ccccc12	-1%	1	9	4	i
O=C(Nc1cccc(Cl)c1Cl)C1CCCC1	.	-2	5	-16	i
CCOc1cccc2sc(N(CCCN(C)C)C(=O)c3ccc(S(=O)(=O)N(C)Cc4ccccc4)cc3)nc12	-6%	-74*	.	-35	i
C[C@H](CO)N1C[C@H](C)[C@@H](CN(C)S(=O)(=O)c2ccccc2)Oc2c(NS(=O)(=O)c3cccs3)cccc2C1=O	.	20	-5	.	i
COc1ccc(C(=O)Nc2ccc(Cl)cc2C(=O)NCCN2CCOCC2)cc1	4%	11	5	4	i
C=CCC[C@@H](Cc1ccc(F)cc1)C(=O)OC[C@@H](NC(=O)[C@@H](CC=C)CC(=O)N[C@@H](CO)Cc1ccccc1)C(C)(C)C	.	.	.	.	i
COc1ccc(N2CCN(C(=O)CSc3nnc(-c4cc5ccccc5cc4O)n3C)CC2)cc1	1%	0	-24	-14	i
CC(C)C(=O)N(c1ccc2oc(=O)sc2c1)S(=O)(=O)c1cccs1	0%	0	.	-26	i
COc1cccc(NC(=O)CSc2nc3c(sc4ccccc43)c(=O)n2CCN(C)C)c1	4%	13	3	-64*	i
